Structures can show the parent of a compound that is named as a salt. Where two headings read alike, the source gives them in different places. In all, about 5,300 compounds went through this assay and about 130 (2.5%) showed an effect of 50% or more. The sample holds strong results, similar compounds and a random draw of the others, so the mix is not that of the screen. Peptide text beside a SMILES is read from it. * marks the point of attachment. PhAc = O=C(Cc1ccccc1)*
Tested on: M. mycetomatis strain mm55
Conditions: primary screen, metabolic activity vs growth control, 96 h, 2 µM, inhibitor
[1] = Madurella mycetomatis metabolic activity at 2µM (%)

How did the “% viability” value turn out when NCCC(=O)N[C@@H](Cc1cnc[nH]1)C(=O)O [ONC0002788, carnosine] was run?
Its value is 115.1%.

Which “% viability” value does the source give for CC[C@@H]1C(=O)N(C)c2cnc(Nc3ccc(C(=O)N[C@H]4CC[C@H](N5CCN(CC6CC6)CC5)CC4)cc3OC)nc2N1C(C)C [ONC0005061, bi6727 volasertib] here?
Its value is 89.64%.

With CC(C)CCN1c2nc(Nc3cc(F)c(O)c(F)c3)ncc2N(C)C(=O)C1C (stereo not shown) [ONC0004496, bid1870] as the molecule, how does the “% viability” value read?
Its value is 46.32%.

How did the “% viability” value turn out when CC[C@@H]1C(=O)N(C)c2cnc(Nc3ccc(C(=O)NC4CCN(C)CC4)cc3OC)nc2N1C1CCCC1 [ONC0004589, bi 2536] was run?
The value was 63.71%.

For Nc1nonc1C(=NO)Nc1ccc(F)c(Cl)c1 [ONC0002386, ido5l], which “% viability” value is on record?
Its value is 106.2%.

For CN1CCN(C(=O)c2nc3cc(Cl)ccc3[nH]2)CC1 [ONC0003559, jnj10191584], which “% viability” value is on record?
The value was 96.39%.

For O=C(Nc1ccc(Cl)cc1)Nc1ccc(Cl)c(Cl)c1 [ONC0003407, triclocarban], which “% viability” value is on record?
Its value is 109.1%.

With O=C(Nc1ccc(Cl)nc1)c1ccc(Cl)cc1 [ONC0002468, ica110381] as the molecule, how does the “% viability” value read?
The value was 70.91%.

For O=C(Nc1cnc(Cl)nc1)c1ccc(F)c(F)c1 [ONC0001921, ica069673], which “% viability” value is on record?
Its value is 29.87%.

Which “% viability” value does the source give for CC[C@@]1(O)C(=O)OCc2c1cc1n(c2=O)Cc2c-1nc1cc(F)c(C)c3c1c2[C@@H](N)CC3.CS(=O)(=O)O [ONC0003668, exatecan mesylate] here?
Its value is 59.4%.

For C#C[C@]1(O)CCC2C3CCC4=C(CCC(=O)C4)C3CC[C@@]21C (stereo partly shown) [ONC0000393, norethynodrel], which “% viability” value is on record?
Its value is 78.62%.

O=C(O)c1ccc(CN2CCC(CN[C@@H]3C[C@H]3c3ccccc3)CC2)cc1 [ONC0001137, gsk2879552] was tested. Which “% viability” value did it give?
The value was 48.21%.

O=C(NC1CCN(Cc2ccccc2)CC1)c1ccc(I)cc1 [ONC0003079, 4ibp] was tested. Which “% viability” value did it give?
Its value is 71.08%.

For O=C(COc1ccc(C(=O)c2ccccc2)cc1)NC1CCN(Cc2ccccc2)CC1 [ONC0000156, adiporon], which “% viability” value is on record?
Its value is 92.46%.

Which “% viability” value does the source give for C[C@@H](O)[C@H](N)C(=O)N1CCC[C@H]1C(=O)N1CCC[C@H]1C(=O)N[C@H](C(N)=O)[C@@H](C)O [ONC0002215, rapastinel trifluoroacetate] (H-TPPT-NH2) here?
Its value is 53.54%.

COc1ccc(/C=C2\CCCN=C2c2cccnc2)c(OC)c1 [ONC0001889, gts21] was tested. Which “% viability” value did it give?
Its value is 72.7%.

Which “% viability” value does the source give for O=c1[nH]cnc2c1ncn2[C@H]1CC[C@@H](CO)O1 [ONC0004781, didanosine videx] here?
The value was 107%.

Which “% viability” value does the source give for COc1ccc(CCO[C@@H]2CCCC[C@H]2N2CC[C@@H](O)C2)cc1OC [ONC0001796, vernakalant hydrochloride] here?
The value was 98.02%.

Which “% viability” value does the source give for CC1C[C@H]2[C@@H]3CCC4=CC(=O)C=C[C@]4(C)[C@@]3(Cl)[C@@H](O)C[C@]2(C)[C@@]1(O)C(=O)CO (stereo partly shown) [ONC0000301, beclomethasone] here?
The value was 73.26%.

For COc1cc(N2CCN(C(C)=O)CC2)ccc1Nc1ncc(Cl)c(Nc2ccc(N3CCN(C(C)=O)CC3)cc2OC)n1 [ONC0003574, krca0008], which “% viability” value is on record?
Its value is 122%.

For O=P(O)(O)C(O)(Cc1cnc2ccccn12)P(=O)(O)O [ONC0000278, minodronic acid hydrate], which “% viability” value is on record?
Its value is 88.21%.

Nc1ncnc2c1ncn2[C@H]1CC[C@@H](CO)O1 [ONC0003689, 23dideoxyadenosine] was tested. Which “% viability” value did it give?
Its value is 49.81%.

Which “% viability” value [1] does the source give for CCCCCCCCCCCCOS(=O)(=O)O [ONC0004120, dodecylsulfate] here?
The value was 112%.

How did the “% viability” value turn out when N[C@@H]1C[C@H]1c1ccccc1 (racemic) [ONC0000562, tranylcypromine sulfate] was run?
Its value is 104.4%.

How did the “% viability” value turn out when NC(CC(F)C(=O)O)C(=O)O (stereo not shown) [ONC0003677, 4fluorodlglutamic acid] was run?
Its value is 63.49%.

For CCOC(=O)[C@H](CCc1ccccc1)N[C@@H](C)C(=O)N1CCC[C@H]1C(=O)O [ONC0000561, enalapril maleate], which “% viability” value is on record?
The value was 109.8%.

With Cc1cccc(OCC(O)CNC(C)(C)C)c1C (stereo not shown) [ONC0002362, xibenolol] as the molecule, how does the “% viability” value read?
The value was 46.41%.

C[C@H](N[C@@H](CCc1ccccc1)C(=O)O)C(=O)N1CCC[C@H]1C(=O)O [ONC0003897, enalaprilat] was tested. Which “% viability” value did it give?
Its value is 70.49%.

For CN(C)c1ccc(/C=C2\CCCN=C2c2cccnc2)cc1 [ONC0002266, dmabanabaseine], which “% viability” value is on record?
The value was 49.52%.

For COC(=O)c1cc(OC)c2c(c1-c1c(C(=O)OC)cc(OC)c3c1OCO3)OCO2 [ONC0003333, bifendate], which “% viability” value is on record?
Its value is 41.54%.

For CCCCCCCCCCC(CO)CCCCCCCC (stereo not shown) [ONC0003687, 2octyldodecan1ol], which “% viability” value is on record?
The value was 64.53%.

With CCOC(=O)CNC(=O)[C@@H]1CCCN1C(=O)Cc1ccccc1 [ONC0001144, omberacetam] (PhAc-Pro-Gly-OEt) as the molecule, how does the “% viability” value read?
The value was 45.25%.

Which “% viability” value does the source give for CC(C)N1CCN(c2ccc(OC[C@@H]3CO[C@@](Cn4cncn4)(c4ccc(Cl)cc4Cl)O3)cc2)CC1 [ONC0002390, terconazole] here?
Its value is 66.82%.

For Nc1ncnc2c1ncn2[C@@H]1O[C@H](CO)C[C@H]1O [ONC0003004, cordycepin], which “% viability” value is on record?
The value was 108%.

Which “% viability” value does the source give for Oc1c(Br)cc(Br)c2cccnc12 [Broxyquinoline] here?
Its value is 5.699%.

CC1(C)[C@@H](OC(=O)CCC(=O)O)CC[C@]2(C)[C@H]3C(=O)C=C4[C@@H]5C[C@@](C)(C(=O)O)CC[C@]5(C)CC[C@@]4(C)[C@]3(C)CC[C@@H]12 [ONC0000604, carbenoxolone sodium] was tested. Which “% viability” value did it give?
Its value is 49.18%.

With O=C(O)c1ccc(OCCn2ccnc2)cc1 [ONC0003331, dazoxiben] as the molecule, how does the “% viability” value read?
The value was 112.5%.

For N=C(N)N=Nc1ccc(NNC(=N)S)cc1 [ONC0002980, ambazone], which “% viability” value is on record?
Its value is 75.31%.

For CCN(CC)S(=O)(=O)c1ccc(C(=O)O)cc1 [ONC0004305, etebenecid], which “% viability” value is on record?
The value was 97.53%.

C[C@@H]1O[C@@]2(CS1)CN1CCC2CC1.C[C@H]1O[C@]2(CS1)CN1CCC2CC1.Cl [ONC0002680, cevimeline] was tested. Which “% viability” value did it give?
The value was 67.14%.

With CCC(C)n1ncn(-c2ccc(N3CCN(c4ccc(OCC5COC(Cn6cncn6)(c6ccc(Cl)cc6Cl)O5)cc4)CC3)cc2)c1=O (stereo not shown) [Itraconazole hydrochloride] as the molecule, how does the “% viability” value read?
Its value is 4.9%.

For Oc1c(I)cc(I)c2cccnc12 [ONC0000463, iodoquinol], which “% viability” value is on record?
Its value is 67.55%.

With COCCn1c2c([n+](Cc3cnccn3)c1C)C(=O)c1ccccc1C2=O [ONC0001046, ym155] as the molecule, how does the “% viability” value read?
The value was 83.36%.

Which “% viability” value does the source give for CC(=O)N1CCN(c2ccc(OCC3COC(Cn4ccnc4)(c4ccc(Cl)cc4Cl)O3)cc2)CC1 (stereo not shown) [Ketoconazole] here?
The value was 1.788%.

Oc1c(Cl)cc(Cl)c2cccnc12 [ONC0002821, chloroxine] was tested. Which “% viability” value did it give?
The value was 92.76%.

COc1ccccc1N1CCN(CCN2C(=O)CC3(CCCC3)CC2=O)CC1 [ONC0002563, bmy7378] was tested. Which “% viability” value did it give?
Its value is 52.22%.

Which “% viability” value does the source give for CSc1ccccc1Nc1nc(N2CCNCC2)nc2c(NCC3CC3)ncnc12.Cl [ONC0001097, khkin1 hydrochloride] here?
The value was 76.94%.

CC[C@@H]([C@H](C)O)n1ncn(-c2ccc(N3CCN(c4ccc(OC[C@@H]5CO[C@@](Cn6cncn6)(c6ccc(F)cc6F)C5)cc4)CC3)cc2)c1=O [Posaconazole] was tested. Which “% viability” value did it give?
The value was 0.7626%.

With CC(=O)O[C@@H]1CC[C@@]2(C)[C@@H](CC[C@]3(C)[C@@H]2C(=O)C=C2[C@@H]4[C@@H](C)[C@H](C)CC[C@]4(C)CC[C@]23C)[C@@]1(C)C(=O)O [ONC0002083, akba] as the molecule, how does the “% viability” value read?
The value was 67.6%.

With CC1(C)[C@@H](O)CC[C@]2(C)[C@H]3C(=O)C=C4[C@@H]5C[C@@](C)(C(=O)O)CC[C@]5(C)CC[C@@]4(C)[C@]3(C)CC[C@@H]12 [ONC0003205, enoxolone] as the molecule, how does the “% viability” value read?
The value was 101.1%.

How did the “% viability” value turn out when COC(=O)c1cc(OC)c2c(c1-c1c(CO)cc(OC)c3c1OCO3)OCO2 [ONC0002187, bicyclol] was run?
The value was 70.1%.

How did the “% viability” value turn out when CC(C)(C)NC[C@@H](O)COc1cccc2c1CCCC2=O [ONC0002849, levobunolol] was run?
The value was 116.9%.

For COC(=O)c1ccccc1O [ONC0003750, methylsalicylate], which “% viability” value is on record?
Its value is 102.4%.

Which “% viability” value does the source give for O=c1[nH]c(=O)c2[nH]c(=O)[nH]c2[nH]1 [ONC0003522, uricacid] here?
The value was 130.7%.

CC(C)c1ccc2c(c1)CC[C@H]1[C@](C)(CN)CCC[C@]21C [ONC0000210, lylamine] was tested. Which “% viability” value did it give?
The value was 63.87%.

How did the “% viability” value turn out when CCCN(CCC)CCc1ccc(OC)c(OCCc2ccccc2)c1 [ONC0000866, ne100] was run?
The value was 62.29%.

For CC(C)(C)NC[C@H](O)COc1cccc2c1CCCC2=O [ONC0002946, levobunolol], which “% viability” value is on record?
Its value is 70.13%.

For COc1ccccc1CC(=N)N1C[C@@H]2C(=O)CCC(c3ccccc3)(c3ccccc3)[C@@H]2C1 [ONC0001413, rp67580], which “% viability” value is on record?
Its value is 48.12%.

With CCCCC(CC)CNC(=N)NC(=N)NCCCCCCNC(=N)NC(=N)NCC(CC)CCCC (stereo not shown) [Alexidine dihydrochloride] as the molecule, how does the “% viability” value read?
Its value is 2.643%.

How did the “% viability” value [1] turn out when O=C1OC2(c3cc(I)c(O)c(I)c3Oc3c2cc(I)c(O)c3I)c2c(Cl)c(Cl)c(Cl)c(Cl)c21 [ONC0002983, rosebengallactone] was run?
The value was 60.55%.

Which “% viability” value does the source give for CCC(=O)O[C@@H](OP(=O)(CCCCc1ccccc1)CC(=O)N1C[C@H](C2CCCCC2)C[C@H]1C(=O)O)C(C)C (stereo partly shown) [ONC0005007, fosinopril sodium monopril] here?
Its value is 152.1%.

From article PMC12670160, “A drug-repurposing screen of FDA- and EMA-approved drugs identifies two NF-κB inhibitors active against eumycetoma” (Journal of Antimicrobial Chemotherapy, 2025)
